Records with an inconclusive call do not appear. Active and inactive are the calls of the source. Calls follow the shape of the dose curve; as a rule, active = well fitted activation curve with a large enough effect in the signal ratio, with a control signal flat (not every such curve was filed as active); inconclusive = small, poorly fitted or top-dose-only effect, or a change in a side signal; inactive = flat fitted curve, though single readings scatter; the % refers to the signal ratio.
Assay: Confirmation Concentration-Response Assay for Cell signaling CRE-BLA (Fsk stim)
Conditions: CHO CRE-bla reporter (cAMP response element driving beta-lactamase), NKH477 EC10 stim, FRET ratio; series mostly up to 38.3 µM
From the text: NIH Molecular Libraries Screening Centers Network [MLSCN] NIH Chemical Genomics Center [NCGC] MLSCN Grant: 1X01MH079867-01 Assay Provider: Marshall W. Nirenberg, U.S. National Heart, Lung and Blood Institute CRE beta-lactamase Assay Overview Memories persist for different lengths of time, from seconds or minutes to a lifetime. There are two kinds of memory: short-term memory (STM) and long-term memory (LTM). STM lasts for minutes to hours, which maybe mediated by modifications of molecules involved in synaptic functions. LTM lasts for days or longer, and may be due to the formation of new synapses or restructuring of existing synapses. LTM, but not STM, requires gene transcription and synthesis of proteins. CREB (cyclic-AMP Responsive Element Binding Protein) is one of the candidates plays an important role for enhancement of some types of LTM. CREB, a family of transcription factors, regulates the transcription of genes containing cAMP Responsive Elements (CRE). CRE is a nucleotide sequence often found in the promoter regions of genes that are binding sites for CREB. Using a beta-lactamase reporter-gene under control of cAMP responsive element, a cell-based assay [CellSensor(TM) CRE-bla CHO developed by Invitrogen Corp.] was used to measure forskolin-induced signaling. The selected compounds were measured for their ability to modulate positively the action of EC10 NKH 477, a water soluble forskolin, on reporter gene activity. Compounds were screened in a titration series in 1536-well format. Positive modulators were identified based on the AC50 values derived from the screening data.
NCGC Assay Protocol Summary 2000 cells/5uL in Opti-MEM medium containing 0.5% dialyzed FBS, 0.1 mM NEAA, 1 mM sodium pyruvate and 10 mM HEPES was dispensed into 1536-well plates and cells were cultured at 37 degrees Celsius overnight. Next day 23 nL of compounds or DMSO were delivered to each well using a pin tool, and 1uL of EC10 level of NKH 477, or EC100 level of IBMX, a PDE inhibitor, in the present of NKH 477, or assay medium was added. And then the plates were incubated at 37 degrees Celsius for 3 hours. 1 uL of CCF4-dye mixture was added to each well. After incubated at room temperature for 2 hours the plates were measured on an EnVision plate reader at Excitation 405nm, Emission1=460nm and Emission 2=530nm. The %Activity was determined from the ratio of 460nm/530nm. Keywords: NIH Roadmap, MLSCN, MLSMR, qHTS, NCGC, CRE, beta-lactamase reporter-gene assay.

| SMILES | Potency |
| --- | --- |
| CCN(C(=O)c1cn(C)c(=O)c2cc(OC)c(OC)cc12)c1cc(OC)ccc1OC | inactive |
| CCc1nc(SCC(=O)N2CCc3ccccc32)c2oc3ccccc3c2n1 | 10 µM (active) |
| COC(=O)c1ccc(CSc2nc3c(cnn3-c3ccc(F)cc3)c(=O)[nH]2)o1 | 15.8 µM (active) |
| Cc1nn(-c2ccccc2)c2sc(C(=O)N(CC(=O)NC(C)(C)C)Cc3ccco3)cc12 | 7.94 µM (active) |
| CCOc1ccc(C2c3c(oc4ccccc4c3=O)C(=O)N2c2ccc(C)cn2)cc1OC (stereo not given) | 15.8 µM (active) |
| COc1ccc(CCNC(=O)CSc2nc(C)nc3c2oc2ccccc23)cc1OC | 12.6 µM (active) |
| Cc1cc(N2CCN(S(=O)(=O)c3ccc4c(c3)OCCO4)CC2)n2ncnc2n1 | 3.16 µM (active) |
| CC[C@]1(O)C[C@@H]2CN(CCc3c([nH]c4ccccc34)[C@](C(=O)OC)(c3cc4c(cc3OC)N(C=O)[C@H]3[C@@](O)(C(=O)OC)[C@H](C(=O)OC)[C@@]5(CC)C=CCN6CC[C@]43[C@H]65)C2)C1 | 0.501 µM (active) |
| O=S(=O)(Nc1cccc(-c2nc3cccnc3s2)c1)c1ccc2c(c1)OCCO2 | 10 µM (active) |
| CC1(C)Cc2c(sc3nc(SCC#N)n(C4CCCCC4)c(=O)c23)CO1 | 20 µM (active) |
| CN(C)c1nc(N(C)C)nc(N(C)C)n1 | inactive |
| Fc1ccc(C2=Nn3c(Cc4ccccc4)nnc3SC2)cc1 | inactive |
| COc1cc(C2NC(=O)NC(C)=C2C(=O)OC(C)(C)C)ccc1OCC(N)=O (stereo not given) | inactive |
| COC(=O)c1ccc(CSc2ccc3nnc(-c4cccc(F)c4)n3n2)o1 | 15.8 µM (active) |
| CCN(CC)c1nc2ccccc2n2cnnc12 | 15.8 µM (active) |
| Fc1ccc(CSc2ncnc3c2oc2ccccc23)cc1 | 10 µM (active) |
| CCc1nc(Nc2ccc3nccnc3c2)c2oc3ccccc3c2n1 | 1.58 µM (active) |
| CCCN(CCC)c1nc2ccccc2n2c(C)nnc12 | 12.6 µM (active) |
| Cc1ccc(Nc2c3c(nc4ncnn24)CCC3)cc1 | inactive |
| COc1ccc(/C(O)=C(\C#N)c2nc3ccccc3n2C)cc1OC | 15.8 µM (active) |

| SMILES | Potency |
| --- | --- |
| CSc1nc2ccc(Nc3nc(N4CCOCC4)nc(N4CCOCC4)n3)cc2s1 | 12.6 µM (active) |
| COC(=O)Nc1nc2ccc(C(=O)c3cccs3)cc2[nH]1 | 0.794 µM (active) |
| CCCN(C#N)c1nc(NCC)nc(NC(C)C)n1 | 12.6 µM (active) |
| Nc1nc(CSCc2ccccc2)nc(N2CCOCC2)n1 | inactive |
| Cc1cc(Nc2ccc3ccccc3c2)n2ncnc2n1 | inactive |
| O=C(Nc1ccccc1O)c1cc(S(=O)(=O)N2CCOCC2)ccc1Cl | inactive |
| CCc1nc2nc(C)cc(Nc3cccc(C(F)(F)F)c3)n2n1 | 7.94 µM (active) |
| Cc1cc(-c2nnc3n2N=C(c2ccc(-c4ccccc4)cc2)CS3)n[nH]1 | 12.6 µM (active) |
| Cn1c(/C(C#N)=C/Nc2ccccn2)nc2ccccc21 | inactive |
| Cc1ccc(-n2ncc3c(=O)[nH]c(SCC(=O)N4CCOCC4)nc32)cc1 | inactive |
| CCCCCOC(=O)c1[nH]c2c(c1C)C(=O)CC(c1ccco1)C2 (stereo not given) | 0.251 µM (active) |
| CCCN(CCC)CCNC(=O)c1cc2c(=O)n(C)c3ccccc3c2n1C | inactive |
| CC1CCc2c(sc3nc(C4CC4)nc(SCC(=O)NCc4ccco4)c23)C1 (stereo not given) | inactive |
| COc1cc(-c2cc(=O)c3ccccc3o2)ccc1O | 15.8 µM (active) |
| CN1C(=O)NC(c2ccccc2)C2=C1CN(Cc1ccccc1)C2=O (stereo not given) | inactive |
| Cc1cc(C)n(-c2nc(Nc3ccccc3)nc(-n3nc(C)cc3C)n2)n1 | inactive |
| O=C(c1cc(S(=O)(=O)N2CCOCC2)ccc1F)N1CCCc2ccccc21 | inactive |
| CCOC(=O)c1ccccc1NC(=O)c1cc(S(=O)(=O)N2CCOCC2)ccc1F | 12.6 µM (active) |
| Cn1c(/C(C#N)=C/C2CC=CCC2)nc2ccccc21 (stereo not given) | inactive |
| Cc1cc(C)nc(N2CCN(c3nc(C)nc4c3oc3ccccc34)CC2)n1 | inactive |

From PubChem BioAssay AID916 (National Center for Advancing Translational Sciences (NCATS), 2007)
